Measured values: publication PMC4336329 (PLoS ONE, 2015)
Screen size: about 310,000 compounds; about 14,000 (4.5%) showed an effect of 50% or more. The effect is printed as a negative number. The entries come from a sample that favours strong results as a whole.

The molecules below were run against human ether-à-go-go-related gene (hERG) potassium channel (human, UniProt Q12809) (assay: primary screen, population patch clamp on CHO cells stably expressing hERG; higher = less effect of the substance).
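Also: peak tail current of the secondary pulse compared with the same well before compound.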

Chain of human ether-à-go-go-related gene (hERG) potassium channel (Q12809 whole entry, looked up): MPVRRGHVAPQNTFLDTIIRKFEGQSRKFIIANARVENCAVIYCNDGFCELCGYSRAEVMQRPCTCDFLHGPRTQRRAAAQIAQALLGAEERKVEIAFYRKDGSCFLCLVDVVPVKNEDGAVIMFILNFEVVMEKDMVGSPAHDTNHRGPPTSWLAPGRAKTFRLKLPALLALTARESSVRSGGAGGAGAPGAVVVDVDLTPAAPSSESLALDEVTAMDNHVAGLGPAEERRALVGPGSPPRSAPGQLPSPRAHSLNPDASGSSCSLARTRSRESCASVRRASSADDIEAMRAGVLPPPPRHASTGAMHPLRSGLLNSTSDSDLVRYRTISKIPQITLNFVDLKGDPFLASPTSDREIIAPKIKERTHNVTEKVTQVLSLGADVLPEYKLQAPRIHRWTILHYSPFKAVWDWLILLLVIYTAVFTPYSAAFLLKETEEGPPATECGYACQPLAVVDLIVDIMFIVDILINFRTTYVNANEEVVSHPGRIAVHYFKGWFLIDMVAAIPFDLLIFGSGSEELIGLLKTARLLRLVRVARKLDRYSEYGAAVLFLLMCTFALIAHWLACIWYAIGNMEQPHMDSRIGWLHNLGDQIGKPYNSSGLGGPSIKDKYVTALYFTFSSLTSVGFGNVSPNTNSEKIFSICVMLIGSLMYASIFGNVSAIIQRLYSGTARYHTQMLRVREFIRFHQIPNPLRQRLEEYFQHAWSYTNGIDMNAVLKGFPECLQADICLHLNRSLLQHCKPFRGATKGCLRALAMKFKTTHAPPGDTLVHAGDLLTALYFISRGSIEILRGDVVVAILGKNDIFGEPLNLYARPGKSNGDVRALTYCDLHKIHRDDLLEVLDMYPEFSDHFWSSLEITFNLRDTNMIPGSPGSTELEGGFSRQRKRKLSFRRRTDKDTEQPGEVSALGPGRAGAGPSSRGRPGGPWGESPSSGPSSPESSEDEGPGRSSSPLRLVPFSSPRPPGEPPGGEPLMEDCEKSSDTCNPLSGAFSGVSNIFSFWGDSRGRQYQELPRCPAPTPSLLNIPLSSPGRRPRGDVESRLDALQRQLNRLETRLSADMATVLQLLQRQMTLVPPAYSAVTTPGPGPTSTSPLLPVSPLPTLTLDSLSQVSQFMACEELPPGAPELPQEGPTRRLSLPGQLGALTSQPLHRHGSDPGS

| SMILES | hERG current change (%, negative = inhibition) at 10uM [%] |
| --- | --- |
| COc1ccc(CCN(C)C2CCCN(C(=O)Cn3cnnn3)C2)cc1OC (stereo not drawn) | 10.2 |
| COCCSc1ccccc1C(=O)Nc1ccncc1 | 16.4 |
| COc1ccc(CCNC(=O)CSCC(=O)Nc2ccccc2)cc1OC | 17.8 |
| CC(=O)N1N=C(c2cccs2)CC1c1cccs1 (stereo not drawn) | 5.99 |
| COc1ccc(S(=O)(=O)NCc2cccnc2)cc1NC(=O)c1ccccc1 | -3.99 |
| Clc1cccc(OCCCN2CCCC2)c1Cl | -55.5 |
| O=C(Nc1cccc(S(=O)(=O)N2CCCC2)c1)c1ccccc1OC(F)F | -13.7 |
| COc1cc2nc(CN3CCN(C(c4ccccc4)c4ccccc4)CC3)[nH]c(=O)c2cc1OC | 1.59 |
| CCOC(=O)C1CCCN(C(=O)c2cccc(S(=O)(=O)N3CCOCC3)c2)C1 (stereo not drawn) | 15.6 |
| O=C(Nc1cccc(Cl)c1)OCc1cn(-c2ccccc2)nn1 | -52.6 |
| COc1ccccc1NC(=O)c1ccc(NC(=O)CN2CCCC2)cc1 | -34.2 |
| O=C(Cn1nnc(-c2ccc(Cl)cc2)n1)N1CCN(C(=O)c2ccco2)CC1 | -65 |
| COc1ccc(C2NC(=O)c3ccccc3N2)cc1OC (stereo not drawn) | 13 |
| Cc1ccc(S(=O)(=O)N(CC(=O)NCc2ccccn2)c2ccc(Cl)cc2)cc1 | -29.7 |
| CCCCN(CC)C(=O)c1n[nH]c(=O)c2ccccc12 | 2.92 |
| O=C(N[C@H]1CC1c1ccccc1)c1ccc([N+](=O)[O-])cc1 (stereo partly drawn) | -6.56 |
| O=C1CCCC2=C1C(Cc1ccccc1)C1=C(CCCC1=O)O2 | -3.32 |
| CCOc1cc(C(=O)OCC(=O)Nc2ccc(SC(F)F)cc2)cc(OCC)c1OCC | 4.57 |
| Cc1ccc(C2(COC(=O)C(C)C)CO2)c(OC(=O)C(C)C)c1 (stereo not drawn) | 2.15 |
| CCOc1ccc(CCNC(=O)Cn2cccc2C(=O)c2ccccc2)cc1OCC | -2.85 |
| Cn1c(=O)oc2cc(S(=O)(=O)NCCC(=O)Nc3ccc4c(c3)OCCO4)ccc21 | 2.4 |
| CC(=O)N1C2CCCCC2S[C@H]2CCCCC21 (stereo partly drawn) | 18.9 |

| SMILES | hERG current change (%, negative = inhibition) at 10uM [%] |
| --- | --- |
| Cc1ccc(NC(=O)c2nsc(Cl)c2Cl)cc1 | 5.34 |
| CN(C)CCN(CC1CCCN(Cc2ccccc2F)C1)C(=O)Cc1c(F)cccc1F (stereo not drawn) | -9.05 |
| O=C(Nc1cccc(C(F)(F)F)c1)C(Sc1cccc[n+]1[O-])c1ccccc1 (stereo not drawn) | -42.7 |
| COc1ccc(C(=O)N/C(=C\c2cn(C)c3ccccc23)C(=O)N2CCOCC2)cc1 | -10.9 |
| Cc1cc(C)c(S(=O)(=O)c2ccccc2)c(=O)[nH]1 | 20.6 |
| Cc1cc(NC(=O)CCCC(=O)OCC(F)(F)C(F)F)cc(C)c1C(=O)O | 20.1 |
| O=C(O)c1ccc(N2C(=O)CSC2c2cccc([N+](=O)[O-])c2)cc1 (stereo not drawn) | 15.5 |
| Cc1ccc(S(=O)(=O)N2CCN(C(=O)c3cccc(-n4cccc4)c3)CC2)cc1 | -51.3 |
| Cc1ccc(C(=O)N2CCN(C34CC5CC(CC(C5)C3)C4)CC2)o1 | -29.4 |
| COC(=O)c1ccc(-n2nnnc2SC)cc1 | 3.46 |
| CC(C)(C)c1ccc(-n2ncc3c2CCCC3NC(=O)c2csnn2)cc1 (stereo not drawn) | 1.88 |
| CCN1CCCC1CNC(=O)C(=O)Nc1ccccc1 (stereo not drawn) | -9.35 |
| COc1ccc(-n2cc(-c3ccc(OC(F)F)cc3)[n+]3c2CCCCC3)cc1.[Br-] | -76.3 |
| CCN(c1ccccc1)S(=O)(=O)c1ccc(Cl)c(NC(=O)CN2CCCCCC2)c1.O=C(O)C(=O)O | 10.1 |
| CCOc1ccc(NC(=O)C(=O)NCC2CCCN2CC)cc1 (stereo not drawn) | -16.4 |
| CCOCCCNC(=O)c1cc(Sc2ccc(C)cc2)nc2ccccc12 | -19.3 |
| COc1cccc(C2CC(c3cccc(NS(C)(=O)=O)c3)=NN2C(=O)c2ccccc2)c1OC (stereo not drawn) | -40.5 |
| Cc1ccc(NC(=O)COC(=O)CCc2c[nH]c3ccccc23)c(C)c1 | 9.87 |
| CN(CCO)c1cc(NCCCN2CCC(Cc3ccccc3)CC2)c2nonc2c1[N+](=O)[O-] | -38 |
| Cc1ccccc1NC(NC(=O)OCCn1c([N+](=O)[O-])cnc1C)C(Cl)(Cl)Cl (stereo not drawn) | 2.42 |
| Cn1c(-c2cccc(Br)c2)cnc1NCc1cccnc1 | -59.6 |
| COC(=O)C1CN(C(=O)C(C)Oc2ccccc2F)c2ccccc2O1 (stereo not drawn) | 15.6 |

| SMILES | hERG current change (%, negative = inhibition) at 10uM [%] |
| --- | --- |
| COc1ccc(NC(=O)CN(C)C(=O)CSCC(=O)Nc2ccc(C)cc2)cc1 | -0.753 |
| COCCCN=Cc1c(C)[nH]n(-c2ccc(Br)cc2Br)c1=O | 20.4 |
| Brc1ccc(-c2c[n+]3c(n2-c2ccccc2)SCC3)cc1.[Br-] | -49.4 |
| CCNC(=O)NC(=O)C(C)Oc1ccc(C(=O)OC)cc1 (stereo not drawn) | 3.92 |
| CN1C(C(=O)NCCc2cccs2)CC2Cn3c(nc4cc(Cl)c(Cl)cc43)C21 (stereo not drawn) | -63.6 |
| Cc1ccc(-n2c(=O)[nH]c3cc(C(=O)NC4CCN(Cc5ccccc5)CC4)ccc3c2=O)cc1 | 11.2 |
| Cc1c(C(=O)N2CCN(CCc3ccccc3)CC2)oc2ccccc12 | -72.4 |
| COc1ccc(Cl)cc1C(=O)Nc1ccc(CN2CCCCC2)cc1 | -52 |
| CN1CCN(c2ccc(-c3cccc(NC(=O)COc4ccc(Cl)cc4)c3)nn2)CC1 | -50.7 |
| CN(C)C(C)(C)C#CC(O)(c1ccccc1)c1ccccc1 | -26.6 |
| CCOC(=O)N1CCN(C(=O)CCn2c(=S)[nH]c3cc(OCC)c(OCC)cc3c2=O)CC1 | -7.21 |
| CCN(CC)c1ccc(CN(C)CCc2ccc(OC)c(OC)c2)cc1 | -66.1 |
| CC(=O)OCc1c(C(F)(F)F)nn(C)c1Oc1cccc(C(F)(F)F)c1 | 2.3 |
| CCOC(=O)N1CCN(c2ccc(C(=O)c3ccccc3)cc2F)CC1 | -50.8 |
| FC(F)Oc1ccc(NC(=S)NCc2ccccc2)cc1 | -36.9 |
| Fc1ccc(-[n+]2nc(Nc3ccccc3)sc2-c2cccc(Cl)c2Cl)cc1.[Cl-] | 8 |
| C=CCN1C(=O)C(Cc2ccccc2)SC1=Nc1ccc(C(=O)O)cc1 (stereo not drawn) | -3.37 |
| CC(C)n1c(N2CCN(C(=O)NCc3ccccc3)CC2)nc2ccccc21 | -59.2 |
| COc1cccc(-c2nnc(SCC(=O)Nc3ccc4c(c3)OCCO4)n2Cc2ccco2)c1 | -15.1 |
| O=C(N/C(=C\c1ccccc1)C(=O)N1CCCCC1)c1ccc(Br)o1 | 15.8 |
| CCOC(=O)C1=C(c2ccccc2)Nc2ncnn2C1c1ccccn1 (stereo not drawn) | 13.6 |
| O=C(CNC(=O)c1ccco1)NCC(=O)OCc1cccc(Cl)c1 | -13 |

| SMILES | hERG current change (%, negative = inhibition) at 10uM [%] |
| --- | --- |
| Cc1ccc(CN(C)CC(=O)NC(C)c2ccccc2)cc1 (stereo not drawn) | -16 |
| CCCN1CCC(CCOc2ccccc2)(C(=O)OCC)CC1 | -58.5 |
| CN(Cc1nc(-c2ccncc2)no1)S(=O)(=O)c1ccc(Br)cc1 | -58.1 |
| C#CCOc1ccc(/C=C2\SC(=S)N(Cc3cccnc3)C2=O)cc1 | 15.9 |
| CC(=O)Nc1ccc(NS(=O)(=O)c2ccc3c(c2)oc(=O)n3C)cc1 | 20.2 |
| C[C@H](NC(=O)c1nc[nH]c1C(=O)N[C@@H](Cc1ccccc1)C(=O)OCc1ccccc1)C(=O)OCc1ccccc1 | 8.42 |
| COc1ccc(-c2[nH]c(-c3ccc4c(c3)OCO4)nc2-c2ccccc2)cc1 | 1.88 |
| O=C(Nc1ccc2c(c1)OCO2)C(c1ccccc1)N1CCN(C(=O)c2ccco2)CC1 (stereo not drawn) | -33.2 |
| COc1cc(C2NC(=O)c3ccccc3O2)cc(OC)c1OC (stereo not drawn) | -9.55 |
| COc1ccc(Cc2nnc(N)s2)cc1 | 15.3 |
| COc1cc(C(=O)OCc2ccc([N+](=O)[O-])cc2)cc(OC)c1OC | 2.74 |
| c1ccc(-c2csc3nnc(SCc4ccc5c(c4)OCCO5)n23)cc1 | -3.29 |
| O=C(CN1CCN(c2ccccc2)CC1)Nc1ccccc1Sc1ccccc1 | 9.55 |
| O=C(Nc1ccccc1Sc1ccccc1)c1ccc(F)cc1 | -7.65 |
| C/C(=N\NC(N)=S)c1cccnc1 | 2.44 |
| Br.Cc1ccc(N2Cc3ccccc3C2=N)cc1[N+](=O)[O-] | -4.21 |
| COc1ccc2nc(NC(=S)NC(=O)c3ccco3)sc2c1 | 25.2 |
| O=C(NCCN1CCOCC1)c1ccc(CS(=O)(=O)c2ccc(Cl)cc2)o1 | -4.24 |
| CCCn1c(=O)[nH]c(=O)c2c1nc(-c1ccc(C(F)(F)F)cc1)n2CCOC | -4.45 |
| Cl.Fc1ccc(C(c2nnnn2C2CCCC2)N2CCN(Cc3ccncc3)CC2)cc1 (stereo not drawn) | -24.8 |
| O=C(Nc1ccc(Br)cc1)/C(=C/c1cccc([N+](=O)[O-])c1)NC(=O)C1CCCCC1 | -16 |
